# “And” between values parts separate entries of the source, which are not always exact repeats. Equal entries are not always repeated. Structures can show the parent of a compound that is named as a salt.
# Legend:
# Assay in all cases: cell viability relative to vehicle control; higher = less cytotoxic
# Conditions in all cases: 10 µM
# [1] = tested on: K562
# In short: (§1)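 Screening covered the Selleck bioactive, kinase and epigenetic probe libraries, less identity-inconsistent compounds, on CRISPR-edited mutant clones and isogenic wild-type clones of four leukaemia lines. Cells, at 2000 per well in 50 µL medium, received a single 10 µM acoustically dispensed dose. After 48 h the supernatant was removed and CellTiter-Glo luminescence was read. Viability was analysed in Genedata Screener as percent of the on-plate vehicle control.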
# [2] = tested on: MARIMO
# In short: as §1
# [3] = tested on: MOLM14
# In short: as §1
# [4] = tested on: OCI-AML2
# In short: as §1
SMILES,cell viability ([1]; SRSF2 genotype: SRSF2 P95H/wt),cell viability ([1]; SRSF2 genotype: SRSF2 wt/wt),cell viability ([2]; SRSF2 genotype: SRSF2 P95H/wt),cell viability ([2]; SRSF2 genotype: SRSF2 wt/wt),cell viability ([3]; SRSF2 genotype: SRSF2 P95H/wt),cell viability ([3]; SRSF2 genotype: SRSF2 wt/wt),cell viability ([4]; SRSF2 genotype: P95H/wt),cell viability ([4]; SRSF2 genotype: wt/wt)
OC[C@H]1O[C@@H](c2ccc(Cl)c(Cc3ccc(O[C@H]4CCOC4)cc3)c2)[C@H](O)[C@@H](O)[C@@H]1O,89.6% and 87.1%,94.4%,89.4%,102%,94.3%,93.8%,93.1%,105%
Cn1cc(-c2ccc3ncc(Cc4ccc5ncccc5c4)n3n2)cn1,108% and 96.6%,98%,102%,101%,87.7%,101%,72.5%,79.3%
CCCOc1ccc2[nH]c(NC(=O)OC)nc2c1 [Oxibendazole],15.3% and 34.8%,28%,6.59%,7.72%,10.9%,3.24%,4.68%,8.07%
COc1ccc(Oc2cc(C)c(-c3csc(NC(=O)c4ccncc4)n3)c(C)c2)cc1,43.7% and 37.3%,36.9%,37.8%,37.6%,42.4%,25.9%,47.8%,32.2%
COC(=O)C1=C(C)NC(C)=C(C(=O)OC)C1c1ccccc1[N+](=O)[O-] [Nifedipine (Adalat)],76.5% and 90.2%,80.8%,57.5%,51.7%,49.3%,49.5%,29.4%,48.4%
CN(N=O)C(=O)NC1C(O)OC(CO)C(O)C1O (configuration not stated) [Streptozotocin (STZ)],103%,105%,98.3%,104%,97.2%,103%,100%,107%
O=C(CCCCc1ccc2c(c1)OCO2)N1CCCCC1 [Tetrahydropiperine],91.7% and 93.2%,97.2%,88.6%,102%,89.8%,93.9%,85%,88.3%
N=C(N)NC(=O)c1nc(Cl)c(N)nc1N [Amiloride HCl],88.4% and 98.5%,92.9%,99.3%,96.2%,72.8%,86.7%,85.8%,84.7%
CCCN1CCCC[C@H]1C(=O)Nc1c(C)cccc1C [Ropivacaine HCl],91% and 94.8%,94.2%,99.7%,89%,95%,95.4%,98%,95.6%
Nc1nc(F)nc2c1ncn2[C@@H]1O[C@H](COP(=O)(O)O)[C@@H](O)[C@@H]1O [Fludarabine Phosphate (Fludara)],105% and 112%,98.7%,64.2%,84.9%,88.1%,101%,6.47%,10.8%
CC(=O)CCc1ccccc1 [Benzylacetone],100% and 103%,104%,101%,92.5%,106%,98.6%,106%,94.8%
CC(C)=C1CC[C@@H](C)CC1=O [Pulegone],95.9% and 92.3%,93%,101%,95.6%,98.1%,96.3%,96%,98.7%
NCCNc1ccc(NCCN)c2c1C(=O)c1ccncc1C2=O [Pixantrone Maleate],18.2% and 23.9%,20.5%,10.7%,7.14%,0.24%,0.35%,0.25%,0.85%
CN(CC(=O)N(Cc1ccc(C2CCCCC2)cc1)c1ccc(C(=O)NO)cc1)S(=O)(=O)c1c(F)c(F)c(F)c(F)c1F,0.47% and 0.41%,0.42%,0.5%,0.67%,0.26%,0.33%,0.18%,0.24%
CCCCCCCCCCCCCCCCOc1nc2ccc(C)cc2c(=O)o1 [Cetilistat],107% and 111%,108%,108%,108%,103%,108%,107%,108%
C[C@@H](O[C@H]1OCCN(Cc2nn(P(=O)(O)O)c(=O)[nH]2)[C@H]1c1ccc(F)cc1)c1cc(C(F)(F)F)cc(C(F)(F)F)c1 [Fosaprepitant dimeglumine salt],52.4% and 55.7%,57%,53.1%,52.6%,60.9%,65%,52.4%,58%
OC1CCC(Nc2ncc3nc(Nc4c(F)cc(F)cc4F)n([C@H]4CCOC4)c3n2)CC1 (some centres not stated) [Tanzisertib(CC-930)],101% and 111%,114%,116%,103%,91.8%,109%,117%,122%
Cc1nnc(SCC2=C(C(=O)O)N3C(=O)[C@@H](NC(=O)Cn4cc(Cl)c(=O)c(Cl)c4)[C@H]3SC2)s1 [Cefazedone],102% and 107%,108%,106%,111%,106%,106%,121%,102%
Cc1nc(-c2cn3c(n2)-c2ccc(-c4cnn(C(C)(C)C(N)=O)c4)cc2OCC3)n(C(C)C)n1,74.5% and 79.4%,72.8%,45.2%,42%,32.3%,40.1%,8.91%,22.8%
O=C1CN2Cc3c(ccc(Cl)c3Cl)N=C2N1 [Anagrelide hydrochloride],94.6% and 89.8%,108%,84.1%,96.4%,83.4%,93.4%,101%,110%

SMILES,cell viability ([1]; SRSF2 genotype: SRSF2 P95H/wt),cell viability ([1]; SRSF2 genotype: SRSF2 wt/wt),cell viability ([2]; SRSF2 genotype: SRSF2 P95H/wt),cell viability ([2]; SRSF2 genotype: SRSF2 wt/wt),cell viability ([3]; SRSF2 genotype: SRSF2 P95H/wt),cell viability ([3]; SRSF2 genotype: SRSF2 wt/wt),cell viability ([4]; SRSF2 genotype: P95H/wt),cell viability ([4]; SRSF2 genotype: wt/wt)
N[C@@H](CSC(c1ccccc1)(c1ccccc1)c1ccccc1)C(=O)O,43.2% and 34.9%,34.4%,7.81%,4.29%,8.53%,2.73%,7.71%,11.8%
COc1ccccc1N1CCN(CCN(C(=O)C2CCCCC2)c2ccccn2)CC1,76.7% and 78.4%,77.3%,67.8%,73%,75.4%,77.3%,74.9%,66.3%
C=C1[C@H](CO)[C@@H](O)C[C@@H]1n1cnc2c(=O)[nH]c(N)nc21 [Entecavir],109% and 104%,103%,94.8%,101%,101%,106%,79.5%,93.7%
C=C[C@@H]1C[C@]1(NC(=O)[C@@H]1C[C@@H](Oc2ncc(OC)c3ccc(Cl)cc23)CN1C(=O)[C@@H](NC(=O)OC(C)(C)C)C(C)(C)C)C(=O)NS(=O)(=O)C1CC1 [Asunaprevir],88.6% and 75.8%,78.8%,103%,109%,96.3%,97.9%,108%,110%
COc1cccc(-c2cc(=O)c3ccccc3o2)c1N,95.9% and 95.1%,95.6%,69.9%,61.9%,99.5%,109%,73.1%,58%
Oc1ccc(CC2NCCc3cc(O)c(O)cc32)cc1 (configuration not stated) [Higenamine hydrochloride],92.4% and 103%,98%,105%,98.5%,79.8%,89.7%,94.9%,102%
FC(F)(F)c1ccc(/C=C/c2nc(COc3ccc(CCCCn4ccnn4)cc3)co2)cc1 [Mubritinib (TAK 165)],68.1% and 58.5%,56.7%,67.2%,61.8%,70.1%,55.5%,49.2%,47%
Cc1cc(N2CCCCC2)nc2ccccc12,97% and 102%,98.3%,93.6%,106%,98.8%,109%,96.6%,103%
CC(C)c1c2cc(-c3ccnc(NC4CCC(NC5CCOCC5)CC4)n3)ccc2nn1C (configuration not stated),10% and 24.4%,8.4%,13.4%,6.58%,0.76%,0.31%,2.85%,13.2%
CCC[S+]([O-])c1ccc2[nH]c(NC(=O)OC)nc2c1 (configuration not stated) [Albendazole Oxide (Ricobendazole)],88.8% and 83.5%,80.6%,85.7%,88%,88.2%,95.4%,87.8%,95.5%
O=C(Nc1c[nH]nc1-c1nc2ccc(CN3CCOCC3)cc2[nH]1)NC1CC1,26.9% and 28.6%,15.8%,6.33%,2.59%,1.54%,0.83%,2.98%,15.3%
COc1cc(S(=O)(=O)O)ccc1O [Sulfogaiacol],106% and 109%,113%,108%,112%,107%,104%,117%,105%
Cc1ccc(NCCN(C)CCNc2ccnc3cc(Cl)ccc23)c2c(=O)c3ccccc3sc12,75.8% and 92.5%,76.6%,78%,88.2%,81%,79.7%,85.9%,84%
"CCCCCCCCCCC[C@@H](C[C@@H]1OC(=O)[C@H]1CCCCCC)OC(=O)[C@H](CC(C)C)NC=O [Orlistat (Alli, Xenical)]",75.8% and 85.2%,76.8%,41.8%,64.9%,75.3%,73.4%,49.6%,86.8%
C[C@H]1[C@H](C)CC[C@]2(C(=O)O)CC[C@]3(C)C(=CC[C@@H]4[C@@]5(C)CC[C@H](O)C(C)(C)[C@@H]5CC[C@]43C)[C@H]12 [Ursolic acid (Malol)],96.5% and 93.7%,90.6%,87.2%,102%,98.2%,97%,81.4%,92.8%
O=C(O)c1cc(C(=O)O)c(C(=O)N(Cc2cccc(Oc3ccccc3)c2)[C@H]2CCCc3ccccc32)cc1C(=O)O,119% and 108%,113%,102%,103%,105%,101%,106%,105%
CC[C@H]1OC(=O)C[C@@H](O)[C@H](C)[C@@H](O[C@@H]2O[C@H](C)[C@@H](O)[C@H](N(C)C)[C@H]2O)[C@@H](CCN2C[C@H](C)C[C@H](C)C2)C[C@@H](C)C(=O)/C=C/C(C)=C/[C@@H]1CO[C@@H]1O[C@H](C)[C@@H](O)[C@@H](OC)[C@H]1OC [Tilmicosin phosphate],102%,108%,98%,103%,106%,101%,108%,112%
C[C@H](CCC(=O)NCCS(=O)(=O)O)[C@H]1CC[C@H]2[C@@H]3[C@H](O)C[C@@H]4C[C@H](O)CC[C@]4(C)[C@H]3C[C@H](O)[C@]12C [Taurocholic acid sodium salt hydrate],110% and 102%,107%,107%,108%,103%,111%,106%,107%
CNS(=O)(=O)CCc1ccc2[nH]cc(C3CCN(C)CC3)c2c1 [Naratriptan HCl],104% and 100%,104%,97.3%,110%,107%,104%,102%,113%
